# uPA generation = qHTS for Inhibitors of Cell Surface uPA Generation | cell surface uPA generation assay, qHTS | Potency, µM (doses to about 38.3 µM), most hits filed as inhibitors | hit rate 0.31% among 330,000 | AID 540303, 2011; active = well fitted inhibition curve with a large enough effect; inconclusive = small, poorly fitted or top-dose-only effect; inactive = no such curve, though single readings can be large or run the other way; tested in mouse RAW 264.7 cells; also: nearly all actives have a fitted effect of over 55% in size
# ClpP mod = qHTS Assay for Activators of ClpP. purified B. subtilis ClpP, FRET peptide cleavage, 20 min. hit rate 1.9% among 340,000. Potency, µM (titrated, usually from 57.5 µM). ATP-dependent Clp protease proteolytic subunit (Bacillus subtilis (strain 168)), P80244. AID 651965, 2013; active = well fitted falling curve with a large enough effect; inconclusive = small, poorly fitted or top-dose-only effect; inactive = no such curve, though single readings can be large or run the other way; also: the source files actives as falling curves though it sought activators and does not explain the sign; nearly all actives have a fitted effect of over 65% in size
# Target sequence (P80244 whole entry, looked up): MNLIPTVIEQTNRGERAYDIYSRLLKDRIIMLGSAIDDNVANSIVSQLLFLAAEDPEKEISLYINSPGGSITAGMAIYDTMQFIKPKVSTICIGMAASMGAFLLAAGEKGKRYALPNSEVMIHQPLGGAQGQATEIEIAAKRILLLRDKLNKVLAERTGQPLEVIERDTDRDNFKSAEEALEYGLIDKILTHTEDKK
#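 ClpP 10 microg/mL final, pH 8 Tris/KCl buffer with BSA, glycerol, Tween-20; compound pinned in; FRET-FV substrate; RT 20 min; Ex320/Em430; ΔFRET vs ADEP 5.8 microM, DMSO, no enzyme.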
# Sfp PPTase inh = qHTS Assay for Inhibitors of Bacillus subtilis Sfp phosphopantetheinyl transferase (PPTase). hit rate 3.5% among 310,000. Biochemical Sfp PPTase activity, qHTS. 4'-phosphopantetheinyl transferase ffp (Bacillus subtilis), Q9F4F7. Potency, µM, actives largely listed as inhibitors;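 also: the enzyme is Sfp with the accession as filed and its product quenches rhodamine fluorescence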
#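 Reaction rates are the 30-min fluorescence difference (ex 525, em 598 nm) in wells containing 15 nM Sfp, 5 uM rhodamine-CoA and 12.5 uM BHQ-2-YbbR at pH 7.6 with 10 mM MgCl2.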
# TCR act = Activators of T cell receptors: qHTS campaign. primary human leukocytes, anti-CD3, IL-2 HTRF, 48 h. Potency, µM (series often up to 9.22 µM), usual class: activators. 330,000 tested, under 10 active. AID 504894, 2011
#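 Readout: HTRF IL-2, Eu-cryptate/d2 antibody pair, 320nm excitation, 665nm emission. Stimulus: a-CD3 beads, no co-stimulation. Cells: primary human leukocytes. Exposure: 48 hr with compound.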
# Hits are given with their value; 0 = inactive; ? = inconclusive; - = no result given. In the library only some 4.2% were active in any assay of this set; here they are far more common. Unless noted, calls follow the shape of the dose curve; as a rule, active = well fitted curve in the direction sought with a large enough effect; inconclusive = small, poorly fitted or top-dose-only effect, or another doubt; inactive = no such curve, though single readings can be large; an effect the other way counts as inactive or inconclusive.
SMILES,uPA generation,ClpP mod,Sfp PPTase inh,TCR act
Cc1ccccc1NC(=O)CSc1nc2c(oc3ccccc32)c(=O)n1Cc1ccco1,-,0,-,-
CCCSc1ncc(Cl)c(C(=O)Nc2nc3ccc(C)cc3s2)n1,-,0,-,-
CCC(Cn1nnc2ccccc2c1=O)NC(=O)Nc1cccc(C)c1C (stereo not drawn),-,0,-,-
Cn1ncc(Cl)c1C(=O)N1CCN(c2ccc(Cl)c(Cl)c2)CC1,0,16µM,0,0
CCc1ccccc1Oc1nc2cc(-c3cccc(OC)c3)sc2c(=O)n1C,-,12.6µM,-,-
CCn1cnc2c1c(=O)n(CC(=O)OC)c(=O)n2Cc1ccccc1,0,0,0,0
O=C(CC1N=C2c3ccccc3N=C(SCc3cccc(Cl)c3)N2C1=O)NC1CCCCC1 (stereo not drawn),-,35µM,-,-
Cc1ccc(OCCCC(=O)N2CCOCC2)cc1,0,10µM,0,0
CN(CC(=O)N1CCN(c2ccccn2)CC1)S(=O)(=O)c1ccccc1,0,31.6µM,0,0
O=C(NCc1ccco1)c1ccc2c(c1)C(=O)c1ccccc1-2,-,0,11.2µM,-
CC1=C(C(=O)OC2CCCC2)C(c2cccc(Cl)c2Cl)CC(=O)N1 (stereo not drawn),-,0,-,-
CCOC(=O)Cn1c(=NC(=O)c2sc3ccccc3c2Cl)sc2cc(S(N)(=O)=O)ccc21,0,?,0,0
COc1ccc(OC)c(C2CC(c3c(-c4ccccc4)c4cc(Cl)ccc4[nH]c3=O)=NN2S(C)(=O)=O)c1 (stereo not drawn),0,0,45µM,0
CC(=O)Oc1ccc(C(=O)[C@H]2[C@H]3C(=O)N(c4ccc(C)cc4)C(=O)[C@H]3[C@@H]3C=CC=NN32)cc1,0,0,0,0
O=c1c2cc(NC(=S)NC3CC3)ccc2nc2n1CCCCC2,0,0,0,0
C=CCOC(=O)Nc1c(C(=O)OC)[nH]c2ccccc12,0,0,0,0
CCOc1ccc(C(=S)N2CCN(C)CC2)cc1,0,-,14µM,0
Cc1cc(C)n(CCC(=O)N2CCCC(Nc3ccc(F)cc3)C2)n1 (stereo not drawn),0,0,-,0
O=c1c2c3c(sc2nc2n1CCCCC2)CCC3,0,0,0,0
CCCCc1nc(NCCNC(=O)c2ccccc2)c(C#N)c2c1CSC(C)(C)C2,0,28µM,0,0
O=C(O)c1cccc(-n2cccc2/C=C2/NC(=O)N(c3cccc(Cl)c3)C2=O)c1,0,-,44.7µM,0
NNc1nc(-c2ccccc2Cl)nc2ccccc12,0,0,?,-
Fc1cccc2sc(Nc3nc4ccccc4s3)nc12,0,0,0,0
COc1ccc(-c2noc(CSCC(=O)Nc3cc(OC)c(OC)c(OC)c3)n2)cc1OC,-,0,-,-
Cc1cccc(CC(=O)Nc2cccc(-c3nc4cccnc4s3)c2)c1,-,20µM,-,-
SMILES,uPA generation,ClpP mod,Sfp PPTase inh,TCR act
O=C(CN1CCCCCC1)Nc1ccc([N+](=O)[O-])cc1Cl,0,10µM,0,0
CC(=O)N(CC1CCCO1)c1nnc(-c2ccccn2)s1 (stereo not drawn),0,16µM,0,0
CCC/C=C1/CCCOC(C(=O)NCC2CC2)(C(F)(F)F)C1 (stereo not drawn),-,-,0,-
CCCc1cc(-c2nc(-c3ccc(Cl)cc3)cs2)ccn1,0,0,40µM,0
CCCNC(=O)N1CCN(S(=O)(=O)c2ccc3c(ccn3C)c2)CC1,-,0,-,-
CC(C)CCN1C(=O)c2ccc(C(=O)NCc3ccco3)cc2C1=O,0,0,0,0
COc1ccc(C(=O)Nc2ccccc2C(=O)NC(Cc2ccc(O)cc2)C(=O)NNC(=O)c2ccccc2Cl)cc1 (stereo not drawn),0,?,44.7µM,0
O=C1NC(=S)SC1=Cc1ccccn1,-,0,-,-
CCc1nc2c(c(SC)nn2-c2ccccc2)c(N)c1C(=O)OC,0,32µM,0,0
CCOc1ccc2c(c1)[nH]c(=S)n2C,0,0,18µM,0
N#CCCn1cc(C(=O)N2CCOCC2)c(-c2ccc3c(c2)OCCO3)n1,0,-,0,0
C=CCn1c(SCC(=O)NCCOC)nc2scc(-c3ccco3)c2c1=O,0,0,10µM,0
C=CC[n+]1c(-c2ccc(OC)cc2)csc1NNC(=O)Nc1ccccc1,0,0,50µM,0
CC(=O)c1ccc2c(c1)C1C=CCC1C(C(=O)O)N2 (stereo not drawn),0,-,0,0
COCCNC(=O)c1ccc2c(=O)n(CCCN3CCCC3=O)c(=S)[nH]c2c1,0,0,50µM,0
COc1ccc(C(=O)COC(=O)c2ccc3c(c2)OCO3)c(OC)c1,0,0,-,0
C[C@H](CO)N1C[C@H](C)[C@H](CN(C)C(=O)CC2CC2)Oc2cc(Br)ccc2S1(=O)=O,-,0,-,-
Cc1ccc(NC(=O)Cn2c(=O)c3ccccc3n3nncc23)cc1,-,0,-,-
COc1ccc(C(=O)CSc2nnc(-c3cccnc3)n2Cc2ccco2)cc1,0,0,0,0
C=CCn1c(O)c(N=O)c2ccccc21,0,0,0,0
CCOP(=O)(OCC)C(NC(=O)Nc1ccc(Cl)c(Cl)c1)C(N)=O (stereo not drawn),0,16µM,0,0
Cn1c(=O)c2c(nc(SCC(=O)O)n2Cc2cc3c(cc2Cl)OCO3)n(C)c1=O,0,0,56µM,0
CCc1ccc(CCC(=O)Nc2sc(C)c(C)c2C(=O)OC)o1,-,0,56.2µM,0
CN(C)c1ccc(C(CNS(=O)(=O)c2ccc(F)cc2)c2c[nH]c3ccccc23)cc1 (stereo not drawn),0,0,0,0
Cc1ccccc1OC(=O)c1cc(-c2ccc3c(c2)OCCO3)on1,-,32µM,-,-
SMILES,uPA generation,ClpP mod,Sfp PPTase inh,TCR act
CCc1cc2cc(C)cc(C)c2[nH]c1=S,0,0,56µM,0
CCN1C(=O)CC(Sc2ccccc2C(=O)O)C1=O (stereo not drawn),-,0,0,0
CSc1sc(C)cc1C1C(C#N)=C(N)N(c2cccnc2)C2=C1C(=O)CC(C)(C)C2 (stereo not drawn),0,0,0,0
Cc1ccc(C(=O)N/N=C\c2ccccn2)cn1,0,0,7.08µM,0
Cc1ccc(/C=C/C(=O)N2CCN(S(=O)(=O)c3ccc(C)c(C)c3)CC2)o1,0,0,18µM,0
O=C(Nc1ccc(OC(F)(F)F)cc1)c1cc2ccccn2n1,-,0,-,-
O=C(O)/C=C/C(=O)NNC(=O)c1ccccc1Br,-,0,56µM,0
Cc1cccc(-c2cc3nc4c(c(N5CCOCC5)n3n2)CCCC4)c1,0,?,?,0
CSc1ccc(-c2nc(O)c3cnccn23)cc1,0,-,0,0
COc1cc(OC)c(C2=NOC(C(=O)NCc3cccnc3)C2)cc1Cl (stereo not drawn),10µM,0,0,0
C=CCn1c(SCc2ccccc2)nc2scc(-c3ccc(C)o3)c2c1=O,-,0,28.2µM,0
O=C(CSc1nc2ccccc2s1)NNC(=O)Nc1ccc(Cl)c(Cl)c1,0,0,0,0
Cc1ccc(C(CC(=O)c2ccc(Cl)cc2)C(=O)O)cc1 (stereo not drawn),0,-,0,0
CC(=O)N1CCC2(CC1)CC(=O)c1cc(OCC(=O)NCc3ccco3)ccc1O2,-,11µM,0,0
Cc1ccc2nc(SCC(=O)NCCc3ccccc3)nc(=O)n2c1,0,28.2µM,-,0
COc1ccc(OC)c(NC(=O)NCCc2c[nH]c3ccccc23)c1,0,0,0,0
Cc1ccc(-n2cccc2/C=C2/NC(=O)N(CC(=O)Nc3cccc(C)c3)C2=O)cc1,0,0,0,0
CCCn1c(SCC(=O)Nc2ccccc2C(=O)OC)nc2c1c(=O)n(C)c(=O)n2C,0,0,0,0
COc1ncc2nc(-c3ccccc3)c(=O)n(CCC#N)c2n1,-,-,0,-
